Source: PubChem BioAssay (National Center for Advancing Translational Sciences (NCATS))
Tau filament bind = tau filament binding | P10636 | 2% of 71,000 active | Potency, µM (titrated, usually from 57.1 µM), for the others: at the highest dose activity change, negative = inhibition | recombinant tau filaments, thioflavin S fluorescence, 15 h; filaments grown with octadecylsulfate alongside compound;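 further: on the % scale 0 is the no-effect control and ±100 the full control effect; actives lower thioflavin S fluorescence by blocking filaments or displacing dye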
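Recombinant tau protein (human, 1 uM final) plus 30 uM ODS in HEPES pH 7.4 with NaCl, DTT and thioflavine S. Compound present from the start; fluorescence at 510 nm after 15 h, 37 C.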
Imprint erasure = inducers of genomic imprint erasure in mouse ES cells; mouse ES Peg3-LacZ reporter, beta-gal luminescence, 40 h; 0.02% of 110,000 active; Potency, µM (series often up to 60.7 µM), for inactives: at the top dose activity change, positive = activation, most hits filed as activators
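Gelatin-coated wells received 300 freshly trypsinized female ES cells with a Peg3LacZ-Neo reporter on the maternal allele, then incubated 40 hours at 37C. BetaGlo was added for 5 minutes at room temperature before a single luminescence read.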
p53ts 39C kill = kills p53ts cells at the nonpermissive temperature; H1299-p53A138V viability at 39C, ATP luminescence, 24 h; Potency, µM (titrated, usually from 46.1 µM), inactives show at the top dose activity change, negative = cell killing, hits mostly cytotoxic; 1.5% of 130,000 active; AID 902; further: on the % scale 0 is the no-effect control and ±100 the full control effect; nearly all actives have a fitted effect of over 55% in size
p53ts 32C kill = kills p53ts cells at the permissive temperature; H1299-p53A138V at 32C, ATP luminescence viability, 24 h; Potency, µM (highest dose often 46.1 µM), for the others: at the top dose activity change, negative = cytotoxicity, hits mostly cytotoxic; 0.93% of 130,000 active;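 further: 0% = DMSO and -100% = full killing by reference compound; nearly all actives have a fitted effect of over 55% in size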
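Cells: H1299 p53ts (A138V), 600/well, pre-incubated 16–30 h at 37C. Cpd up to 46 uM, 24 h, 32C. Readout: ATPlite luminescence, 20 min RT. Normalization: DMSO vs tamoxifen 100 uM. AC50 by Hill equation.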
FLuc inh = blocks Photinus pyralis firefly luciferase activity; P08659; purified firefly luciferase, luminescence, 8 min; Potency, µM (top dose mostly 57.1 µM), inactives show at the highest dose activity change, negative = inhibition, actives largely listed as inhibitors; 2.2% of 72,000 active; AID 411; further: on the % scale 0 is the no-effect control and ±100 the full control effect; nearly all actives have a fitted effect of over 40% in size
Target sequence (P08659 whole entry, looked up): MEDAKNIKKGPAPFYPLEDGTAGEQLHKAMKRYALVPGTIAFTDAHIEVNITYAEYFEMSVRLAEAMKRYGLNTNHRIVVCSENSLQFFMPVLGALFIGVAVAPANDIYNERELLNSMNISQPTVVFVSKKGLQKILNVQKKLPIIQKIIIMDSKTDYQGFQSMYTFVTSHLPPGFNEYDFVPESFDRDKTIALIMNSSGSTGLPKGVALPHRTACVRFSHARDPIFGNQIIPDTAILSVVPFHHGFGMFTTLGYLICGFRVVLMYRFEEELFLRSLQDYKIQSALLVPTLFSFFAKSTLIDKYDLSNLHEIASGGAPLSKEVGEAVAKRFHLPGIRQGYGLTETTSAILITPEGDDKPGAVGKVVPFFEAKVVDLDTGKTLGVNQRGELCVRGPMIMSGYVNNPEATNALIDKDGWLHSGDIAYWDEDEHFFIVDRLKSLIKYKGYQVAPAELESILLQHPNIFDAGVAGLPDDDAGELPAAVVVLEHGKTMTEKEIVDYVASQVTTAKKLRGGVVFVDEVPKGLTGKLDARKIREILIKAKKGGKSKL
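Substrate buffer containing 10 uM ATP (pH 7.2 imidazole, Mg2+, KCl, detergent, BSA) is dispensed, compound pinned in, then luciferase/luciferin detector mix added. After 8 min at ambient temperature, light output is measured.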
Active calls of the source: *; [ ] = dose if it differs, or a comment. Compounds with a hit are over-represented: about 3.4% of the library has one in this group of screens. The call rests on the fitted dose curve; in most records, active means well fitted curve in the direction sought with a large enough effect; inconclusive means small, poorly fitted or top-dose-only effect, or another doubt; inactive means no such curve, though single readings can be large; an effect the other way counts as inactive or inconclusive. Potency means the concentration at half of the fitted maximal effect.

How did COc1ccc(CN2C(=O)N(c3ccc(C)cc3)C(=O)C2CC(=O)Nc2ccccc2)cc1OC (configuration not stated) do in these assays?
Imprint erasure: -6%[10.9 µM]; p53ts 39C kill: -15%; p53ts 32C kill: 10%

What do the screens show for `Cc1nc(-c2ccccc2)sc1-c1ccc(SCC(=O)Nc2cccc(C(F)(F)F)c2)nn1`?
Imprint erasure: -15%[10.9 µM]; p53ts 39C kill: 10µM*; p53ts 32C kill: -9%

Results for O=C(COc1ccccc1Cl)Nc1ccc(OCc2cc(=O)n3ccsc3n2)cc1 ?
Imprint erasure: -5%[10.9 µM]; p53ts 39C kill: -1%; p53ts 32C kill: -4%

What do the screens show for `Cc1ccc(NC(=O)Nc2cccc(C)n2)cc1`?
Imprint erasure: -18%[10.9 µM]; p53ts 39C kill: 16µM*; p53ts 32C kill: 13µM*

Results for NC(=O)c1sc2nc3c(c(-c4ccco4)c2c1N)CCC3 ?
Tau filament bind: 16µM*; Imprint erasure: -14%; p53ts 39C kill: 17%; p53ts 32C kill: 11%; FLuc inh: -9%

Results for CCOC(=O)c1ccc(-c2ccc(/C=C(\C#N)C(=O)Nc3cccc(C)c3)o2)cc1 ?
Imprint erasure: -15%[10.9 µM]; p53ts 39C kill: -9%; p53ts 32C kill: 0%

How did Cc1ccc(N=c2oc3cc(O)ccc3cc2C(N)=O)cc1 do in these assays?
Tau filament bind: -23%; Imprint erasure: -26%; p53ts 39C kill: 7.9µM*; p53ts 32C kill: inconclusive; FLuc inh: 13µM*

What do the screens show for `CCOC(=O)c1ccc(-c2ccc(/C=C(\C#N)c3nc4ccc(C)cc4[nH]3)o2)cc1`?
Imprint erasure: -41%[10.9 µM]; p53ts 39C kill: 3.2µM*; p53ts 32C kill: inconclusive

Results for CCc1cccc(NC(=O)c2oc3ccc4c(c3c2C)C(=O)CC(C)(C)O4)c1 ?
Imprint erasure: -26%[10.9 µM]; p53ts 39C kill: 6.3µM*; p53ts 32C kill: inconclusive

What do the screens show for `CC1CCCCN1c1nc(-c2ccc(C(C)(C)C)cc2)nc2ccccc12` (configuration not stated)?
Imprint erasure: -7%[10.9 µM]; p53ts 39C kill: 10µM*; p53ts 32C kill: 10µM*

What do the screens show for `Cc1ccc(C2CC(=O)Oc3cc(C)c(Cl)cc32)cc1` (configuration not stated)?
Imprint erasure: -10%

How did COc1ccc(N2CC(NC(=O)c3ccc(S(=O)(=O)N4CCCCC4)cc3)CC2=O)cc1OC (configuration not stated) do in these assays?
Imprint erasure: -13%[10.9 µM]; p53ts 39C kill: -14%; p53ts 32C kill: -2%

Results for O=C(CSc1nnc(COc2ccc(Cl)cc2)o1)N1CCN(c2ccccc2)CC1 ?
Tau filament bind: 65%; Imprint erasure: -15%; p53ts 39C kill: 8%; p53ts 32C kill: -3%; FLuc inh: 2%

What do the screens show for `Cc1ccc(C(=O)Nc2nnc(S(=O)(=O)N3c4ccccc4CC3C)s2)cc1` (configuration not stated)?
Imprint erasure: -4%[10.9 µM]; p53ts 39C kill: -7%; p53ts 32C kill: -5%

What do the screens show for `CC(=O)Nc1c(Cl)n(C(C)=O)c2ccccc12`?
Tau filament bind: 20µM*; Imprint erasure: -9%; p53ts 39C kill: 5%; p53ts 32C kill: 1%; FLuc inh: -2%

How did CC(C)Sc1ncc(Cl)c(C(=O)Nc2c(C(=O)Nc3ccccc3)oc3ccccc23)n1 do in these assays?
Imprint erasure: 8%[10.9 µM]; p53ts 39C kill: -15%; p53ts 32C kill: 17%

Results for CCOC(=O)c1[nH]c2ccc(OC)cc2c1NC(=O)CCN1CCc2ccccc2C1 ?
FLuc inh: -1%[25.5 µM]

How did O=C(COc1ccc2c(c1)CCC2)N1CCc2ccccc21 do in these assays?
Tau filament bind: 10%; Imprint erasure: -35%; p53ts 39C kill: inconclusive; p53ts 32C kill: 13µM*; FLuc inh: 25µM*

How did Cc1ccc(C)c(Cn2nnc(C(=O)NCc3ccc(Cl)cc3Cl)c2N)c1 do in these assays?
Imprint erasure: -8%[10.9 µM]; p53ts 39C kill: 13µM*; p53ts 32C kill: -11%

Results for O=C(CSc1c2c(nc3ccc(Cl)cc13)CCCC2)N1CCN(C(=O)c2ccco2)CC1 ?
Tau filament bind: inactive; Imprint erasure: -29%; p53ts 39C kill: 6.3µM*; p53ts 32C kill: inconclusive; FLuc inh: 2%

How did Cc1occc1C(=O)Nc1cccc2ccccc12 do in these assays?
Tau filament bind: -19%; Imprint erasure: -83%; p53ts 39C kill: -25%; p53ts 32C kill: -26%; FLuc inh: 25µM*

What do the screens show for `CCOC(=O)c1snc2c(=O)[nH]cnc12`?
Tau filament bind: 2%; Imprint erasure: 5%; p53ts 39C kill: 10%; p53ts 32C kill: 0%; FLuc inh: 1%

What do the screens show for `C/C=C(/C)C#N`?
Tau filament bind: -4%; Imprint erasure: 5%; p53ts 39C kill: 6%; p53ts 32C kill: -16%[1.84 µM]

Results for CO[C@H]1COC(=O)[C@H](C)NC(=O)[C@@H](C)COC(=O)[C@H]2CCCN2C(=O)C/C=C\[C@H]1C ?
p53ts 39C kill: -3%[9.22 µM]; p53ts 32C kill: 4%[9.22 µM]; FLuc inh: 0%[11.4 µM]

What do the screens show for `O=C(Nc1ccc2ccccc2c1)c1cnccn1`?
Tau filament bind: 25µM*; Imprint erasure: -75%; p53ts 39C kill: inconclusive; p53ts 32C kill: inconclusive; FLuc inh: 7.9µM*

What do the screens show for `CCOC(=O)Cc1csc(NC(=O)CSc2nnc(-c3ccc(C)cc3)o2)n1`?
Tau filament bind: 6%; Imprint erasure: -8%; p53ts 39C kill: 7.9µM*; p53ts 32C kill: 13µM*; FLuc inh: 0%

How did COc1cccc(C(=O)NC2CC3CCCC(C2)N3CC(=O)Nc2ccccc2)c1 (configuration not stated) do in these assays?
Tau filament bind: -27%; Imprint erasure: -14%; p53ts 39C kill: -5%; p53ts 32C kill: -1%; FLuc inh: 0%

Results for N[C@H](C(=O)O)[C@@H]1C[C@@H]1C(=O)O ?
Tau filament bind: inconclusive; Imprint erasure: -4%; p53ts 39C kill: 9%; p53ts 32C kill: -18%; FLuc inh: 1%

Results for Cc1ccc(-c2noc(-c3ccccc3Br)n2)cc1 ?
Tau filament bind: -12%; Imprint erasure: -50%; p53ts 39C kill: 10µM*; p53ts 32C kill: 13µM*; FLuc inh: 3.2µM*

How did Clc1ccc(-n2nnnc2-c2ccccc2)cc1 do in these assays?
Tau filament bind: 6%; Imprint erasure: -5%; p53ts 39C kill: 0%; p53ts 32C kill: 2%; FLuc inh: 0%

Results for CCc1noc(-c2ccc(NCc3ccccc3)c([N+](=O)[O-])c2)n1 ?
Imprint erasure: -10%[10.9 µM]; p53ts 39C kill: 5%; p53ts 32C kill: 2%

What do the screens show for `COc1ccc(OC)c(NS(=O)(=O)c2cc3c(cc2Cl)N(C(C)=O)CCO3)c1`?
Imprint erasure: -7%[10.9 µM]; p53ts 39C kill: -10%; p53ts 32C kill: 4%

What do the screens show for `O=C(Nc1ccc2c(c1)nc1n2CCN(Cc2ccccc2)C1)c1cccs1`?
Tau filament bind: -28%; Imprint erasure: -10%; p53ts 39C kill: -13%; p53ts 32C kill: -13%; FLuc inh: -5%

Results for N#Cc1c(/N=C/c2cccs2)sc2c1CCCCC2 ?
Tau filament bind: 13µM*; Imprint erasure: -56%; p53ts 39C kill: 10µM*; p53ts 32C kill: 7.9µM*; FLuc inh: 2µM*

Results for CCCOC(=O)c1ccc(NC(=O)c2cnccn2)cc1 ?
Tau filament bind: -16%; Imprint erasure: -55%; p53ts 39C kill: -11%; p53ts 32C kill: 8%; FLuc inh: -6%
